# The campaign covered roughly 53,000 sequences. About 3,700 (7%) were called active.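 How the source made its calls: active means gene knockdowns whose robust z-score for IL-1 alpha signal is at least 2 or at most -2, so actives lie on both sides; inactive means the rest.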 The entries come from a sample that favours actives as a whole.
# Experiment: Components of the Cytosolic LPS Sensing Pathway: Gene Identification via Genome-wide siRNA Screen;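 further: robust z of the log signal after scaling to non-targeting control siRNA wells of the plate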
# Settings: RAW264.7 macrophages, IL-1a HTRF, actives lie on both sides, screened at 100 nM (by protocol), cells primed 5 h with Pam3CSK4 first
# In short: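 IL-1a HTRF of supernatants after 24 hour LipidA transfection of Pam3CSK4-primed (5 hours) RAW264.7 cells, 48h post-siRNA transfection (100 nM). Scores: percent of plate negative-control median, then log-based robust z-score.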
row,Sequence,z-score
1,GGAGAGCAUUCCCAUUGCUTT against Ddx6,-2 (active)
2,GGUCCAGGUCUGAAUCUAGTT against Tra2b,2.48 (active)
3,GGGUUCAAGAGAUGAUAUUTT against Usp11,0.245 (inactive)
4,CCCGGAAUGUUUAGUAUCGTT against Fermt1,-1.25 (inactive)
5,GGAAUUUUCUCGAUUUCACTT against Pde6b,1.13 (inactive)
6,GGUGAAGCAAAACGGAGGATT against H2-M10.1,0.512 (inactive)
7,CCAUAUGUAGCUAUGGUUATT against Cul2,0.741 (inactive)
8,GGUGAAAAUACAUUGCCAGTT against Plk4,-0.712 (inactive)
9,GGGAAACAAAUUGUUUGCATT against Dnaaf4,-0.461 (inactive)
10,GUUACCUCGUGGAAAGCAUTT against Vmn1r43,-0.345 (inactive)
11,GGAAUAGGAGCAAGUGUACTT against 9930021J03Rik,1.03 (inactive)
12,GGCUUGUCGUCCUGGUGUATT against Rprd2,0.219 (inactive)
13,GGGAAAAAGAGCUUUUAGCTT against Helt,-0.552 (inactive)
14,GCGAUAUUAACUAUGGAGATT against Gpr149,-0.601 (inactive)
15,GCUAUUUAUCACCAAGACATT against Plpp6,-1.64 (inactive)
16,GGCCACAGAUCUUCUGGUGTT against Calml4,1.08 (inactive)
17,CGACCAGAGUUAUCUGAAUTT against Ctf2,2.2 (active)
18,CCGUUUACCAACCAAGAAUTT against Tnfrsf17,0.0608 (inactive)
19,GGAAGCCAAAGAGAAACAATT against Ighmbp2,-0.0223 (inactive)
20,UCCACUUCACUAAUCCUGUTT against Vmn2r43,-2.52 (active)
21,GGAGUGGCCAUUAAAUUUATT against Slc17a8,2.75 (active)
22,GGUGACUUCGGAGAAAAGGTT against Sncaip,0.257 (inactive)

row,Sequence,z-score
1,GGAUAUCACUUGCUAUUCCTT against Abraxas2,-0.406 (inactive)
2,GGUGAAAAGCAGCUAACAATT against Fam135a,-1.6 (inactive)
3,CCCUUAAGUCUUUUUCCUATT against Celf2,-1.09 (inactive)
4,GGCACAACUGAUUUUGAAATT against Ifngr2,-0.362 (inactive)
5,GGGACUAAUGUUUUGCCUATT against Krt16,-2.62 (active)
6,GGAACCAUCUUCAACCAACTT against Eme1,-1.44 (inactive)
7,CCAUGAGUAUCAAGUCAAUTT against Septin9,1.14 (inactive)
8,GGAACUGGAGAUGCACAGCTT against Mtcl1,1.2 (inactive)
9,GGAUAUCUCACUGCUUUUATT against Mpp5,2.13 (active)
10,GGAAACUUCUUCCCGGUUGTT against Gsdmc,1.16 (inactive)
11,GGCAUUGGCAUUUUUAUAGTT against 9530056K15Rik,-0.879 (inactive)
12,GGAACAACCACGGAACCCATT against Il1r2,0.335 (inactive)
13,CCCUAUACAGCGUACCCAATT against Eya2,-0.754 (inactive)
14,GCAUUUAAAAUACACGGUGTT against Arg1,0.264 (inactive)
15,GGAGUGAUGUCCAUACUGGTT against Leap2,-2.57 (active)
16,GGAGGACUGGGAAGAUCAUTT against Aqp5,0.152 (inactive)
17,GGCGGGUUUGCUGAAUAACTT against Lrrc26,2.43 (active)
18,GGGCAACCUGUCACAUUAUTT against Spam1,1.16 (inactive)
19,GGUUGAUGAUAGCUCUGAATT against Opn1mw,-0.22 (inactive)
20,CCUGUUUCUGACCUAAUACTT against Syn1,-0.088 (inactive)
21,GCUACAGUAGUAAGACUAATT against Usp53,2.67 (active)
22,CGCGUACGACUUCUACAAATT against Hmgcs2,0.775 (inactive)

row,Sequence,z-score
1,GCUGAAGUGCAAGAACAAATT against Dmd,1.91 (inactive)
2,GGACACCAAUCACAUUUGATT against Cngb3,-2.21 (active)
3,GCUCAUCGUGUUCGCUAUATT against Tuft1,-0.235 (inactive)
4,GGACAAGAAGCCACUGACATT against Arrb1,2.2 (active)
5,GGACAAAGCUAUUGGGAUUTT against Olfr402,1.45 (inactive)
6,GGUUCUUUUAUGGAUGACATT against Prkaa2,-0.964 (inactive)
7,CCUGGCAGAGCAUUAUCUATT against Tmem201,0.558 (inactive)
8,GGGCUUUGUUUCCAAGUUGTT against Muc15,-0.285 (inactive)
9,CCUCGUGUUACUUUUACCCTT against Olfr13,-1.51 (inactive)
10,GGGUGCAUAUGUUUGAAGCTT against Copb2,-2.5 (active)
11,GGUUAUCAAGAUUGCAUGUTT against Olfr853,-0.646 (inactive)
12,GGUGUGAGAUCGAAUCAGATT against Arhgef18,0.503 (inactive)
13,GGCUGGAGAUCUCUCAAAGTT against Nkain2,1.64 (inactive)
14,GGAUUUAUGGCAAGUUUCUTT against Ppp2r5e,0.00387 (inactive)
15,GGUCUUUGUUAAGAAUCCUTT against Myo1f,-0.496 (inactive)
16,GGUUGCCAAUGACACUCGGTT against Trak2,-0.342 (inactive)
17,GGAUGAUGACUUCCUAGGGTT against Cpne7,-0.622 (inactive)
18,GGAAAGACCACAUUAUUAATT against Orc4,0.0347 (inactive)
19,GCAGUGUAUUGGUAAUCAATT against Olfr630,1.44 (inactive)
20,GAACUUUGCCAUUGAUUUGTT against Ndufs6,1.63 (inactive)
21,GCUAUCCCUUUAUGUAACATT against Prl7b1,-0.224 (inactive)
22,GGGCAGUAAGGACAGUUUUTT against Oaz1,0.406 (inactive)

row,Sequence,z-score
1,GGGAAGAAAGGAUGGGAAATT against Fev,0.355 (inactive)
2,GGUUGUUCUUAACAUAACCTT against Ginm1,0.0306 (inactive)
3,CCACAAGAUUGUUUCAGAATT against Lingo4,0.216 (inactive)
4,GCUUACCAAAAGGAUAUCCTT against Zfand2b,-1.94 (inactive)
5,GGCCGACAAUUUGUCAGUUTT against Uaca,-1.19 (inactive)
6,CGUGGUACACUGAAGACUUTT against Mmp1a,2.3 (active)
7,GGAUCUACAUUGCUAAAGUTT against Dbil5,0.0731 (inactive)
8,CCACAGUAUCAUGUAACUATT against Il1a,-2.23 (active)
9,GGAAACCCAGAGCAGCAGATT against Tdg,-1.01 (inactive)
10,GGUUAUGAUGGGACUUCUCTT against Tmem37,-1.34 (inactive)
11,CGAGCAUUCACCGUACGUATT against Id4,0.0542 (inactive)
12,GCUUUUGUUACAUAAUGCUTT against Tmem237,1.12 (inactive)
13,GCAAUGGUUCAGUAUGUACTT against Tpgs2,-2.01 (active)
14,GGGUAAACACCCAUUUAGCTT against Lbx2,-0.156 (inactive)
15,GGACAGCUUCAUCAAGCCUTT against Cep89,-0.628 (inactive)
16,GGUUCUGAGUAUUUAAAGCTT against Nt5dc3,2.21 (active)
17,GCACCUAGCAUAGCAAUGGTT against Slc24a1,0.695 (inactive)
18,CGCACAUGUAGUUAAUAAATT against Iqcg,-0.96 (inactive)
19,CGUCAUAAAGAAUAGUUCCTT against Ncoa4,0.965 (inactive)
20,GGAUUACGGUGGGAUCAUGTT against Faxc,-1.38 (inactive)
21,CGGAUUCGUCUGUUUUCUGTT against Ddi2,1.97 (inactive)
22,GGAAAAUCAACAGCAUCAATT against Olfr661,-0.642 (inactive)

row,Sequence,z-score
1,GGUCUGGAUGCUUUAGAAUTT against Fam114a1,-0.373 (inactive)
2,GGAAUUCCAAGUCAUUAUUTT against B230340J04Rik,0.664 (inactive)
3,GGUUGUUGGUCUUCUGUGATT against Nme3,-1.27 (inactive)
4,GGCUUUAGUUGUCUUUUAUTT against Cxcr1,0.609 (inactive)
5,GGUUCCUACACGAAAGGAUTT against Eif2b4,0.14 (inactive)
6,CCUACGUGAACAUGACGGUTT against Agfg1,0.096 (inactive)
7,GAUCAUCGGCAUUUUGAACTT against Il4,-0.527 (inactive)
8,GGAGUUUCUUCAGUUCCUUTT against Dld,0.87 (inactive)
9,GGUCCAAUGGAUUUUGUUUTT against Pxdc1,2.06 (active)
10,GGACAUUGUCAAUAUGCUCTT against Pygm,0.633 (inactive)
11,GGGUUUGGACUGAUAUACUTT against Vrk2,-0.465 (inactive)
12,GGAUGACCAGAACUUCAGUTT against Zfp956,2.84 (active)
13,GGUGUUAGGAAGUCACAUUTT against Tas2r109,-1.28 (inactive)
14,GAGGGUGUGCAUUCUUCUATT against Olfr1242,-0.766 (inactive)
15,CGUCUGUCAGAAACUACACTT against Atrnl1,0.864 (inactive)
16,CGAAAAGGUGGACUUUUAGTT against Rnf4,-0.545 (inactive)
17,GGGCUUACUGCUUAAUAGATT against Fundc2,0.481 (inactive)
18,GGCAGAAGAGUGGUACUUUTT against Fyn,-1.63 (inactive)
19,GCUUGAAUCCGAUUUGUUATT against Gramd1c,0.296 (inactive)
20,GGUGAUAAUUAAUGUCUUGTT against Naip1,2.08 (active)

# From PubChem BioAssay AID1508600 (Functional Genomics Laboratory (NCATS/FGL), 2020)
